Screening data as filed in PubChem BioAssay.
A selection: hits, their analogues and other compounds. The true share with any hit is near 4%.
Mtb bLac sens – beta-lactam sensitization of Mtb H37Rv. M. tuberculosis H37Rv growth with meropenem, percent inhibition. inhibition, % at 25 µM. hit rate 0.27% among 330,000. AID 434955;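 also: growth measured after seven days incubation then overnight dye step; 0% = bacteria only wells and 100% = bacteria with antibiotic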
Mtb FBA inh – inhibitors of M. tuberculosis fructose-bisphosphate aldolase; purified M. tuberculosis FBA, fluorescence read-out; inhibition, % at 1 µM; hit rate 2.3% among 360,000; in the data active = inhibition above about 27%;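 also: 0% = vehicle and 100% = reference inhibitor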
Target sequence (P9WQA3 whole entry, looked up): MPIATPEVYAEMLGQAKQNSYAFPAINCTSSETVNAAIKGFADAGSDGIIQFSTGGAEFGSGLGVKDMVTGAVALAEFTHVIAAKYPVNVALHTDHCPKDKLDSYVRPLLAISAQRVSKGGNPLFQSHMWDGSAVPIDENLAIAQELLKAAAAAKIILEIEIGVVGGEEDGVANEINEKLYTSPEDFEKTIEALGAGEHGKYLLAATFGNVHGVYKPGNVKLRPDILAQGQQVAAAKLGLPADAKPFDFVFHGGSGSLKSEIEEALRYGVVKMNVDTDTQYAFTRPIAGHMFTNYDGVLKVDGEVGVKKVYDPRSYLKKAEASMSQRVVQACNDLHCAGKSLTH
GDH-TPI counter-1 – GDH-TPI coupled enzyme inhibition counter-screen; GDH-TPI coupled enzyme counterscreen, NADH absorbance; inhibition, % at 4.8 µM; hit rate 1.2% among 360,000; AID 588335; in the data active = inhibition above about 30%;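 also: 0% = DMSO wells and 100% = wells lacking the enzyme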
Mtb UGM inh – blocks M. tuberculosis UGM enzyme; inhibition, % at 10 µM; hit rate 0.06% among 320,000; purified UGM, fluorescence polarization probe displacement; AID 504406; P9WIQ1; in the data active = inhibition above about 10%, passing the limit was not always enough
Rv3671c protease – inhibits the M. tuberculosis serine protease Rv3671c; inhibition, % at 5.96 µM; AID 2606; P9WHR9; hit rate 0.048% among 320,000; in the data active = inhibition above about 38%;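 also: extracellular domain of Rv3671c used as enzyme; 0% = enzyme with DMSO and 100% = no enzyme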
Target sequence (P9WHR9 whole entry, looked up, the tested form may be a part): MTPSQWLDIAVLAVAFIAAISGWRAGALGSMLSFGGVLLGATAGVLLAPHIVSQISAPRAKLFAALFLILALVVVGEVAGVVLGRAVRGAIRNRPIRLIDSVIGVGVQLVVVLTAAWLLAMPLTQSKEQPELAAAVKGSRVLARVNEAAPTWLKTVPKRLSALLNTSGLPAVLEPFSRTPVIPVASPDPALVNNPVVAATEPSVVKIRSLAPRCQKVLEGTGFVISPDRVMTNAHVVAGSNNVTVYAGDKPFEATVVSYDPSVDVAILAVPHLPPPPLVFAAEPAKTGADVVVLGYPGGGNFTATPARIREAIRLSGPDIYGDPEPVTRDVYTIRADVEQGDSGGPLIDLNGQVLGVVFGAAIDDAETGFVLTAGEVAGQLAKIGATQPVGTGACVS
RecA intein inh – Mtb RecA intein splicing inhibition. inhibition, % (no concentration beside the values). hit rate 0.75% among 290,000. cell-free RecA intein splicing, fluorescence. AID 2221; in the data active = inhibition above about 30%;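 also: 0% = vehicle wells and 100% = reference inhibitor control wells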
Mtb FBA inh conf – confirmation of M. tuberculosis fructose-bisphosphate aldolase inhibitors | shares compounds with Mtb FBA inh | purified M. tuberculosis FBA, fluorescence read-out | inhibition, % at 1 µM | hit rate 78% among 5,600; in the data active = inhibition above about 27%;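 also: 0% = vehicle wells and 100% = reference inhibitor wells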
GDH-TPI counter-2 – GDH-TPI inhibition counter-screen for FBA inhibitors. shares compounds with Mtb FBA inh. GDH-TPI coupled enzyme counterscreen, fluorescence. inhibition, % at 1 µM. hit rate 81% among 5,600; in the data active = inhibition above about 10%
GDH-TPI DR – counter-screen for M. tuberculosis FBA inhibitors: GDH-TPI dose response; shares compounds with Mtb FBA inh; hit rate 79% among 170; AID 652145; GDH-TPI coupled enzyme assay, fluorescence, artifact counterscreen; IC50, µM
Numbers without * were called inactive; i = inactive; ? = inconclusive; . = no result given; + = active, no number. Unless noted, no rule for the calls is given here.

SMILES | Mtb bLac sens | Mtb FBA inh | GDH-TPI counter-1 | Mtb UGM inh | Rv3671c protease | RecA intein inh | Mtb FBA inh conf | GDH-TPI counter-2 | others
O=C(CSc1n[nH]c(-c2ccc(S(=O)(=O)N3CCCCC3)cc2)n1)Nc1nccs1 | -2.7 | 61.3* | 17.5 | 0.3 | -50.0 | 4.6 | 64.6* | 47.2*
CCc1cc(=O)oc2cc(C)cc(OCC(=O)NCC3CCC(C(=O)O)CC3)c12 (stereo unspecified) | -3.3 | 18.9 | 0.0 | 0.6 | 2.7 | -0.5 | . | .
CCCN1C(=O)c2ccccc2NC1c1ccc(OC)cc1O (stereo unspecified) | -3.1 | 58.2* | 6.0 | 0.2 | 0.2 | -1.5 | 1.9 | -7.7
Cc1ccc(-n2c(-c3cccs3)nc3nc4ccccc4nc32)cc1 | -3.1 | . | . | -0.4 | -2.4 | -0.9 | . | .
COc1cc(C(=O)COC(=O)c2cc([N+](=O)[O-])ccc2N2CCOCC2)ccc1OC(F)F | 0.6 | -4.8 | 6.4 | 0.0 | -5.6 | . | . | .
Cc1c(C)c2ccc(OCC(=O)NCc3ccccn3)cc2oc1=O | -1.0 | 81.1* | 2.4 | 0.5 | 2.7 | -0.5 | + | +
COc1ccc(NC(=O)CCc2nnc3ccc(NCc4ccco4)nn23)cc1OC | -7.9 | 89.1* | 0.7 | -0.5 | -3.4 | 2.2 | 141.6* | 118.4*
C=CCOC(=O)COc1ccc2c3c(c(=O)oc2c1)CCCC3 | . | 39.8* | 15.2 | . | . | . | 62.2* | 41.0*
CCc1cc2c(COC(=O)c3c(C)noc3C)cc(=O)oc2cc1O | -0.4 | 33.4* | 32.5* | 0.8 | -8.6 | -11.6 | 85.3* | 61.7*
O=C(c1ccc([N+](=O)[O-])s1)N1CCN(c2ccc(C(F)(F)F)cn2)CC1 | 99.9 | -1.7 | 11.1 | -3.3 | 6.5 | -1.0 | . | .
Cc1ccc2nc3c(c(N)c2c1)CCN3c1ccccc1 | -5.1 | 29.4* | 15.0 | -1.0 | -6.6 | -1.2 | + | +
CCN(CC)CCNC(=O)c1cc2c(=O)n(C)c3ccccc3c2s1 | -16.7 | 70.8* | 11.0 | -0.7 | -5.7 | -1.8 | 129.1* | 86.9*
COc1ccccc1N1CCN(C(=O)c2cccc(C(=O)N3CCN(c4ccccc4OC)CC3)c2)CC1 | -9.8 | 0.8 | 4.5 | 0.7 | -0.1 | . | . | .
Cc1c(NC(=O)COc2ccc3ccc(=O)oc3c2)c(=O)n(-c2ccccc2)n1C | -2.8 | 79.4* | 15.5 | 1.2 | -1.2 | -5.8 | 64.2* | 56.6*
COc1ccc(C(C(=O)NC2CCCCC2)N(C(=O)CCl)c2ccc(OC)cc2)cc1 (stereo unspecified) | 30.2 | 0.5 | 4.4 | -0.5 | -2.2 | 8.3 | . | .
CC(=O)N=c1c(C#N)cc2c(=O)n3ccccc3nc2n1Cc1ccccc1 | 0.6 | 28.0* | -6.6 | -1.6 | -0.6 | -57.3 | 122.3* | 107.8*
CC1(C)Nc2ccccc2C(=O)N1NS(=O)(=O)c1ccccc1 | -1.2 | 28.7* | 4.2 | 0.0 | 3.9 | -9.8 | -1.2 | -3.5
CCCSc1ccc([C@H]2N[C@@](CC(C)C)(C(=O)OC)[C@H]3C(=O)N(C)C(=O)[C@@H]23)cc1 | -5.1 | 0.6 | -1.7 | -3.1 | -3.1 | 2.7 | . | .
O=C(COc1ccccc1Cl)Nc1ccc2c(c1)C(=O)NC2=O | -2.2 | 6.0 | 13.4 | -1.0 | -12.1 | 1.0 | . | .
O=C1NC(=O)c2cc3ccccc3cc21 | -9.1 | 36.5* | 2.9 | 2.6 | -8.3 | . | 34.4* | 23.9*
CN(CCNC(=O)c1cc2c(=O)n(C)c3ccccc3c2n1C)Cc1ccccc1 | -6.1 | 4.4 | 5.0 | -0.5 | 6.0 | 0.9 | . | .
CC(C)S(=O)(=O)N1CCCC(c2cc(C(=O)NCc3ccccc3)no2)C1 (stereo unspecified) | . | -2.8 | 9.1 | . | . | . | . | .
CCNC(=O)Nc1cc(OC)c(OC)cc1C(=O)O | 2.1 | 45.2* | 19.8 | -1.5 | -8.1 | -0.5 | 89.2* | 78.4*
N#Cc1c(-c2ccccc2)cc(-c2ccc3c(c2)OCO3)[nH]c1=O | -7.3 | 14.8 | 10.2 | 3.0 | -17.1 | . | . | .
CSc1nc2c(c(=O)[nH]1)C(c1ccccc1)C1=C(CC(C)(C)CC1=O)N2 (stereo unspecified) | -0.4 | 28.5* | 5.7 | 1.9 | -0.5 | . | 67.7* | 45.2*
SMILES | Mtb bLac sens | Mtb FBA inh | GDH-TPI counter-1 | Mtb UGM inh | Rv3671c protease | RecA intein inh | Mtb FBA inh conf | GDH-TPI counter-2 | others
CCc1nc(N)nc(N)c1-c1ccc(N(C)Cc2ccccc2)c([N+](=O)[O-])c1 | . | -4.6 | 0.0 | . | . | . | . | .
COc1ccc(-c2nc(-c3ccccc3)[nH]c(=O)c2C#N)cc1 | 84.2 | -2.1 | 0.9 | -1.8 | -1.3 | 0.2 | . | .
COc1ccc(-c2ccc3c(c2)S(=O)(=O)c2cccc(C(=O)NCCOc4ccccc4)c2C3=O)cc1OC | -9.7 | 51.8* | 11.2 | 8.7 | 0.4 | . | 38.9* | 29.4*
O=C(OCc1ccccc1Cl)c1cccnc1Cl | 17.4 | 1.3 | -1.4 | -3.1 | 0.5 | 0.1 | . | .
CCc1cc(=O)oc2c(C)c(OCC(=O)N3CCC[C@@H]3C(=O)O)ccc12 | -6.4 | 58.4* | 8.3 | -3.2 | 0.7 | 3.8 | 10.7 | 5.7 | GDH-TPI DR=2.97*
COc1ccc2[nH]c3c(NCCCOC(C)C)ncnc3c2c1 | -1.8 | 99.5* | 2.2 | 1.5 | 8.1 | 1.0 | 63.1* | 47.3*
CCOC(=O)c1cccc(C(=O)OCC)n1 | -6.0 | -5.9 | 1.5 | 0.6 | -0.2 | 0.2 | . | .
CC(=O)c1ccc(S(=O)(=O)N(CCCO)Cc2cc3cc4c(cc3[nH]c2=O)OCCO4)cc1 | -9.1 | -1.6 | 11.3 | 1.6 | 1.6 | 0.7 | . | .
C[C@H](CO)N1C[C@H](C)[C@@H](CN(C)S(=O)(=O)c2cn(C)cn2)Oc2c(NC(=O)Nc3ccc4c(c3)OCO4)cccc2C1=O | 7.9 | 0.1 | -0.9 | -1.1 | 1.6 | . | . | .
CN(C)c1ccc(-c2nc3cc(N)ccc3o2)cc1 | 87.3 | 35.9* | 49.0* | 1.7 | . | -45.0 | 70.0* | 55.3*
S=C(NCCCN1CCOCC1)N(Cc1ccccc1)Cc1ccccc1 | -2.9 | -0.8 | -1.5 | -1.1 | -1.9 | -1.5 | . | .
Cn1c(NN)nc2ccccc2c1=O | 4.0 | 4.6 | 4.2 | -1.5 | -2.8 | -7.0 | . | .
C[C@H](CO)N1C[C@H](C)[C@@H](CN(C)Cc2ccc(Oc3ccccc3)cc2)Oc2cc(Br)ccc2S1(=O)=O | . | 3.5 | 4.3 | . | . | . | . | .
O=C(CN(CCc1ccccc1)Cc1ccccc1)Oc1ccccc1P(=O)(O)O | ? | 0.6 | 3.9 | 1.3 | 8.2 | 0.0 | . | .
CCOc1cc(C(C(=O)NCC2CCCO2)N(C(=O)Cn2nnc3ccccc32)c2ccccc2OC)ccc1O (stereo unspecified) | -4.2 | 3.9 | -3.7 | -0.9 | -0.8 | -0.7 | . | .
O=C(Nc1cccnc1)c1ccc(COc2cc(Cl)ccc2Cl)o1 | 11.6 | -1.7 | -5.0 | 0.2 | -36.0 | -3.2 | . | .
Cc1ccccc1-c1nc(C#N)c(N2CCCCC2)o1 | -5.1 | 70.4* | -4.7 | -2.5 | 6.6 | 8.8 | 7.8 | 2.0
